# Reference: PubChem BioAssay (EPA / NIEHS)
# “And” between values parts separate entries of the source, which are not always exact repeats. Equal values may be shown once. Results filed as inconclusive are left out. The source made the active and inactive calls. The calls were made as follows: active = hit-call score of the fitted dose curve at least 0.9, where 1 is the maximum; inconclusive = response in the unintended direction; inactive = score below 0.9.
# Experiments:
# [1] = target: human Dopamine Receptor D2 (DRD2), DRD2 (gene 1813) (UniProt P14416); experiment: NVS_GPCR_hDRD2s: NovaScreen (NVS) G Protein-Coupled Receptor Assay for human Dopamine Receptor D2 (DRD2) (AID 2283266)
# In short: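 Radioligand displacement used human DRD2 membranes extracted from CHO cells and was read by filter-based scintillation counting after 1.5 hours. Primary screening was in duplicate at 25 uM. Loss of signal versus DMSO was fitted, with concentration series in follow-up.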
# [2] = target: human Leukotriene B4 Receptor 1 (LTB4-BLT1), LTB4R (gene 1241) (UniProt Q15722); experiment: NVS_GPCR_hLTB4_BLT1: NovaScreen (NVS) G Protein-Coupled Receptor Assay for human Leukotriene B4 Receptor 1 (LTB4-BLT1) (AID 2283271)
# In short: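 Radioligand displacement binding on receptor extracted from human neutrophils, cell-free, 1 h after dosing; filter-based scintillation counting. Primary screen in duplicate at 25 uM, actives retested in concentration-response up to 50 uM; loss of signal versus DMSO.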
# [3] = target: D(1A) dopamine receptor (Homo sapiens) (UniProt P21728); experiment: NVS_GPCR_hDRD1: NovaScreen (NVS) G Protein-Coupled Receptor Assay for human Dopamine Receptor D1 (DRD1) (AID 2283269)
# In short: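 Extracted HEK293 DRD1 is incubated 1 h with compound and a tritiated or iodinated radioligand, then filtered and counted. Screening runs 25 uM in duplicate with on-plate positive and negative controls.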
# [4] = target: Muscarinic acetylcholine receptor M1 (Homo sapiens) (UniProt P11229); experiment: NVS_GPCR_hM1: NovaScreen (NVS) G Protein-Coupled Receptor Assay for human Muscarinic, M1 Receptor (AID 2283270)
# In short: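 Cell-free radioligand displacement using membrane protein extracted from CHO cells, read by filter-based scintillation counting 1 h after dosing. Loss of bound signal fitted versus DMSO; primary screen single concentration 25 uM in duplicate, actives followed by concentration series.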
# [5] = target: Muscarinic acetylcholine receptor M2 (Homo sapiens) (UniProt P08172); experiment: NVS_GPCR_hM2: NovaScreen (NVS) G Protein-Coupled Receptor Assay for human Muscarinic, M2 Receptor (AID 2283273)
# In short: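 CHO membrane prep, radioligand + test compound, 1 h; filtration, scintillation count. Screen 25 uM duplicate → conc. series for actives. Readout: decrease in binding vs DMSO control.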
# [6] = target: human Dopamine Receptor D4.4 (DRD4.4), DRD4 (gene 1815) (UniProt P21917); experiment: NVS_GPCR_hDRD4.4: NovaScreen (NVS) G Protein-Coupled Receptor Assay for human Dopamine Receptor D4.4 (DRD4.4) (AID 2283264)
# In short: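 Radioligand displacement on human DRD4.4 from CHO-derived membranes, 1 hour incubation, bound counts read by filtration and scintillation. Primary screen in duplicate at 25 uM; actives followed up in concentration series.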
# [7] = target: human Histamine 1 Receptor (H1), HRH1 (gene 3269) (UniProt P35367); experiment: NVS_GPCR_hH1: NovaScreen (NVS) G Protein-Coupled Receptor Assay for human Histamine 1 Receptor (H1) (AID 2283268)
# In short: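 Cell-free radioligand displacement at human H1 receptor, 1 h, filter scintillation counting; primary screen 25 uM in duplicate, hits in concentration series; loss of binding fitted vs DMSO.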
# [8] = target: Muscarinic acetylcholine receptor M3 (Homo sapiens) (UniProt P20309); experiment: NVS_GPCR_hM3: NovaScreen (NVS) G Protein-Coupled Receptor Assay for human Muscarinic, M3 Receptor (AID 2283272)
# In short: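 Radioligand displacement binding on human M3 receptor in CHO-derived membranes, 1 h incubation, filter-based scintillation counting. Primary screen in duplicate at 25 uM; actives followed up in concentration series; loss of signal versus DMSO.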
# [9] = target: human Endothelin Receptor Type A (ETA), EDNRA (gene 1909) (UniProt P25101); experiment: NVS_GPCR_hETA: NovaScreen (NVS) G Protein-Coupled Receptor Assay for human Endothelin Receptor Type A (ETA) (AID 2283265)
# In short: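 Cell-free radioligand displacement using SH-SY5Y-derived protein, 3 h incubation, filter-based scintillation counting. Primary screen in duplicate at 25 uM; actives then run in concentration-response up to 50 uM; loss of binding fitted versus DMSO.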
# [10] = target: human Endothelin Receptor Type B (ETB), EDNRB (gene 1910) (UniProt P24530); experiment: NVS_GPCR_hETB: NovaScreen (NVS) G Protein-Coupled Receptor Assay for human Endothelin Receptor Type B (ETB) (AID 2283267)
# In short: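 Human astrocytoma cell membranes; radioligand competitive binding read by filter scintillation counting 4 hours after dosing. Single-concentration duplicate screen at 25 uM, then singleton concentration-response up to 50 uM; loss of signal versus DMSO.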
# human Dopamine Receptor D4.4 (DRD4.4), DRD4 (gene 1815), sequence (P21917 whole entry, looked up): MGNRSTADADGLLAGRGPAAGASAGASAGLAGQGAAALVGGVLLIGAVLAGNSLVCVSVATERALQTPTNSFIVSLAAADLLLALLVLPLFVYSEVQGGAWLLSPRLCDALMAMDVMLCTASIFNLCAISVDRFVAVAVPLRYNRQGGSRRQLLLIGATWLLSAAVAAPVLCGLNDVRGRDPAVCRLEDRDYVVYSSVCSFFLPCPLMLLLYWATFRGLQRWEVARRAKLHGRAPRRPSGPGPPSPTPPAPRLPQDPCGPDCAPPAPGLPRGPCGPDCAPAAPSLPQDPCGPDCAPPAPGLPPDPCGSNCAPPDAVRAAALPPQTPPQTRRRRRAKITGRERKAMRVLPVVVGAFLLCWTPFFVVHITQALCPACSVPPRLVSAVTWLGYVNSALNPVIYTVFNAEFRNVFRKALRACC
# Muscarinic acetylcholine receptor M2 (Homo sapiens), sequence (P08172 whole entry, looked up): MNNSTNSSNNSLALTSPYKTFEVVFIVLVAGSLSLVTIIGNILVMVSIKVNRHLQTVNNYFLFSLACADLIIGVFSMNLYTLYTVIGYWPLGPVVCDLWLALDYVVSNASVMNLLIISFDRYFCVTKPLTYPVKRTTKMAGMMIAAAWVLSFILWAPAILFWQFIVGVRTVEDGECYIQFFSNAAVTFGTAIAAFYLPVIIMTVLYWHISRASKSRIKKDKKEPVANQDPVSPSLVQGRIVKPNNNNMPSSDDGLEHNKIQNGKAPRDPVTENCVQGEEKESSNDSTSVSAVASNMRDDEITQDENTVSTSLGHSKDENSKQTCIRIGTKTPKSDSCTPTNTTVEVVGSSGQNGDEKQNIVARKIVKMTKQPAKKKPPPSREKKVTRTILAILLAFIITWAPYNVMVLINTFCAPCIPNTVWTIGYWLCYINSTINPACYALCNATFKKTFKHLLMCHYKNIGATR
# human Leukotriene B4 Receptor 1 (LTB4-BLT1), LTB4R (gene 1241), sequence (Q15722 whole entry, looked up): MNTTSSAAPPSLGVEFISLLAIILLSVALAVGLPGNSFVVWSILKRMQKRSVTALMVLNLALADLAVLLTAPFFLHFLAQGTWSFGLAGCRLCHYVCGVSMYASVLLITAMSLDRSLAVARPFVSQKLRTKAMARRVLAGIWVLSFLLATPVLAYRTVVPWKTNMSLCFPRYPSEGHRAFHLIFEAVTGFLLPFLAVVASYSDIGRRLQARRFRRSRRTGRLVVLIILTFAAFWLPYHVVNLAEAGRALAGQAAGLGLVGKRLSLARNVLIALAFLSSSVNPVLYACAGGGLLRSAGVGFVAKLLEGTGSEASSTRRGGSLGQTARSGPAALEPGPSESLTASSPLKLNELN
# Muscarinic acetylcholine receptor M1 (Homo sapiens), sequence (P11229 whole entry, looked up): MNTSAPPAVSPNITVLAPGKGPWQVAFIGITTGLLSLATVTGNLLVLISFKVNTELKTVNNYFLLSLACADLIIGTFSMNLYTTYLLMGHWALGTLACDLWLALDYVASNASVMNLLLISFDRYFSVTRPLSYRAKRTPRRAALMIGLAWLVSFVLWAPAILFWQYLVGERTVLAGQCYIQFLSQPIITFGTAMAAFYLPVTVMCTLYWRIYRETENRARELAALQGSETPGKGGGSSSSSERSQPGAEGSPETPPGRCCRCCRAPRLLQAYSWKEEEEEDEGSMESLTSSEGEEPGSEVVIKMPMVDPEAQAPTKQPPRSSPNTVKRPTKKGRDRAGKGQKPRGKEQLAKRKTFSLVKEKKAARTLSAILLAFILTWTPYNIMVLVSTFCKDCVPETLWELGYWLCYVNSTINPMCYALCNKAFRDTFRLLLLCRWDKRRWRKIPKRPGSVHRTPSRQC
# human Dopamine Receptor D2 (DRD2), DRD2 (gene 1813), sequence (P14416 whole entry, looked up): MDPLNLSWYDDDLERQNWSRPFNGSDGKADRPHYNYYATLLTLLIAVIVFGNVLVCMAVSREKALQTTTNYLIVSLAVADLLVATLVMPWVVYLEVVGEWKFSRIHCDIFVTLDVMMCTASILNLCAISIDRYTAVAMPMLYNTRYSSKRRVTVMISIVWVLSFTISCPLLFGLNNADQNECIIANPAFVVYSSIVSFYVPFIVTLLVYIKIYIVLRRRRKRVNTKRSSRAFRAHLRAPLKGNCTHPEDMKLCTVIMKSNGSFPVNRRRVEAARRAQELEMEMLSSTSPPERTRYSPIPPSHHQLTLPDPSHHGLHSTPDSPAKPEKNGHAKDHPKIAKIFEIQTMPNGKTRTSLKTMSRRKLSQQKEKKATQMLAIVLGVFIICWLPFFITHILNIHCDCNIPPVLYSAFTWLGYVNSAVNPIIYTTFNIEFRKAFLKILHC
# Muscarinic acetylcholine receptor M3 (Homo sapiens), sequence (P20309 whole entry, looked up): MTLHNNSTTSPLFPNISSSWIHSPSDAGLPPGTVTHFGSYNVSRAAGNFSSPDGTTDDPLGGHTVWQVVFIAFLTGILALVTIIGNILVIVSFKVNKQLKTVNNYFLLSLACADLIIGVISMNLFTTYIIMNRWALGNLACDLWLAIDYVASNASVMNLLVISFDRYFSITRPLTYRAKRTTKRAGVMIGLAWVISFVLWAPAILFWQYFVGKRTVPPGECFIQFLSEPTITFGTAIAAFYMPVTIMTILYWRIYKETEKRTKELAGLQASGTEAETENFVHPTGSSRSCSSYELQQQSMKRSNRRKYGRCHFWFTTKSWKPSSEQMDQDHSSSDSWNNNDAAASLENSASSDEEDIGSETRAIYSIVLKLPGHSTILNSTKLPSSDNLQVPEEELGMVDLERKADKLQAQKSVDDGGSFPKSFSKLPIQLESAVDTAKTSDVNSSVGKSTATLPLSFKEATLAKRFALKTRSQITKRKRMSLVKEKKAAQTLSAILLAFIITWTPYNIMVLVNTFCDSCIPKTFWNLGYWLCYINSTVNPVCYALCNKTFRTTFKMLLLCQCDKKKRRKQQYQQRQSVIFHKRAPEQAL
# human Histamine 1 Receptor (H1), HRH1 (gene 3269), sequence (P35367 whole entry, looked up): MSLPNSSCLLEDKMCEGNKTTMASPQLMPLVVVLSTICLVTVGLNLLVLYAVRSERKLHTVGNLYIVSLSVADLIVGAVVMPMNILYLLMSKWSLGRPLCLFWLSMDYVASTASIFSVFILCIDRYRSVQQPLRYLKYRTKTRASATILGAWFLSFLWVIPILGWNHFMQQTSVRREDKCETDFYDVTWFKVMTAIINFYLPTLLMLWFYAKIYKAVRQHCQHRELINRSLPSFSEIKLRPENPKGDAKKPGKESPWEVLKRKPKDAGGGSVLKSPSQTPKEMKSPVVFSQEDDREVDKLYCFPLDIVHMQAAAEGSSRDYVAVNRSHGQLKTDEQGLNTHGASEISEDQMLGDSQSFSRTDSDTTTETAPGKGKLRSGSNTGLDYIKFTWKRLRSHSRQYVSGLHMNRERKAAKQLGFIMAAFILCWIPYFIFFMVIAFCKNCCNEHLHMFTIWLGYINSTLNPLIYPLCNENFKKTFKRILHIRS
# D(1A) dopamine receptor (Homo sapiens), sequence (P21728 whole entry, looked up): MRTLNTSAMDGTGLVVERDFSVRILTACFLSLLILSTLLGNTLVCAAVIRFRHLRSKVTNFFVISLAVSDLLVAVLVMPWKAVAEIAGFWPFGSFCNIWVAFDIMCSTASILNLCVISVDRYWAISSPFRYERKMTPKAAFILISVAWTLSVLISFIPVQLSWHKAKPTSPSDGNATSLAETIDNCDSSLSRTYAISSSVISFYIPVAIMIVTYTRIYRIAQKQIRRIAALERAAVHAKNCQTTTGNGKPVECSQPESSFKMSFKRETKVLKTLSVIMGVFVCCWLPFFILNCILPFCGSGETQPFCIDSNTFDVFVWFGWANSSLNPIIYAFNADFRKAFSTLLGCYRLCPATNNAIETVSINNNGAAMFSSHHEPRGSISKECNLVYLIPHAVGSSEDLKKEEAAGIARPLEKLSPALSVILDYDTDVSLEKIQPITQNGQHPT
# human Endothelin Receptor Type A (ETA), EDNRA (gene 1909), sequence (P25101 whole entry, looked up): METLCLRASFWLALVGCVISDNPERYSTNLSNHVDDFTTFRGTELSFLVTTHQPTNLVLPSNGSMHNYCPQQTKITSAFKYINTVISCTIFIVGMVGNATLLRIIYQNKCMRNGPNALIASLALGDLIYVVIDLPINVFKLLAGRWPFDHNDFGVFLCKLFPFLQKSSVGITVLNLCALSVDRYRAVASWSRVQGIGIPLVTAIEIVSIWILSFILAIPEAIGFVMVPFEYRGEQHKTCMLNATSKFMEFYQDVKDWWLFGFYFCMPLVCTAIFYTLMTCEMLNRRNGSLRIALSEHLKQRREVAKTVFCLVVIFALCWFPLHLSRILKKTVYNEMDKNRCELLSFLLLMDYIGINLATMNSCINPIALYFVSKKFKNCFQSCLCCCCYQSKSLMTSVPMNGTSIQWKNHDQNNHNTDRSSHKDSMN
# human Endothelin Receptor Type B (ETB), EDNRB (gene 1910), sequence (P24530 whole entry, looked up): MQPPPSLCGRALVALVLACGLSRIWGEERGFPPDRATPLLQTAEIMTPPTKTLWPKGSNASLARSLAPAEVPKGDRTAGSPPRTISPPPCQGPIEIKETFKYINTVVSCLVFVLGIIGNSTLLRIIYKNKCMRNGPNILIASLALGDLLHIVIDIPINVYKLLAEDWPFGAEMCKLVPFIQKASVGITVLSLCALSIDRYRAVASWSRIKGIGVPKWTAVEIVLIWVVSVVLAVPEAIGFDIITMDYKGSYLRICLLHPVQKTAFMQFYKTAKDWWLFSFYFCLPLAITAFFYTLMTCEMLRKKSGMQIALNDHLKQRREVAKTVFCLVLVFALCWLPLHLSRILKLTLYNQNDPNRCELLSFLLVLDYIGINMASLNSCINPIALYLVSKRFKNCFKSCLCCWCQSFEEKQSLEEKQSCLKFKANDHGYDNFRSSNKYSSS
smiles,measurement,setting,value
CCOP(=S)(OCC)SCSP(=S)(OCC)OCC,outcome,[1],inactive
CC(C)(C)c1cc(O)ccc1O,outcome,[2],inactive
Oc1c(I)cc(I)cc1I,outcome,[3],inactive
O=C(c1ccccc1)C(Cl)Cl,outcome,[3],inactive
CC(C)(C)CC(C)(C)c1ccc(O)cc1,outcome,[4],inactive
same,outcome,[5],inactive
CCN1CCC2(CC1)COc1cc3c(cc12)N(C(=O)c1ccc(-c2ccc(-c4nnc(C)o4)cc2C)cc1)CC3,outcome,[6],inactive
same,AC50,[7],32200 nM (active)
same,AC50,[3],5490 nM (active)
same,AC50,[4],646 nM (active)
same,AC50,[8],676 nM (active)
same,AC50,[5],1320 nM (active)
C=C(C)C(=O)[O][Sn]([CH2]CCC)([CH2]CCC)[CH2]CCC,AC50,[6],1750 nM (active)
same,AC50,[9],697 nM (active)
same,AC50,[1],363 nM (active)
same,AC50,[10],14800 nM (active)
same,AC50,[7],1960 nM (active)
same,AC50,[3],326 nM (active)
same,AC50,[4],1900 nM (active)
same,AC50,[8],2670 nM (active)
same,AC50,[5],5320 nM (active)
CCC(=O)C(CC(C)N(C)C)(c1ccccc1)c1ccccc1 (stereo not given),AC50,[1],5600 nM (active)
same,AC50,[7],7250 nM (active)
same,AC50,[4],6920 nM (active)
same,AC50,[8],10700 nM (active)
same,AC50,[5],9960 nM (active)
Nc1cccc2ccccc12,AC50,[3],37800 nM (active)
CC(=O)[O][Hg][c]1ccccc1,AC50,[6],794 nM (active)
same,AC50,[9],1070 nM (active)
same,AC50,[1],428 nM (active)
same,AC50,[7],1180 nM (active)
same,AC50,[3],104 nM (active)
same,AC50,[4],1390 nM (active)
same,AC50,[2],21000 nM (active)
same,AC50,[8],562 nM (active)
same,AC50,[5],909 nM (active)
O=C1C2(Cl)C3(Cl)C4(Cl)C(Cl)(Cl)C5(Cl)C3(Cl)C1(Cl)C5(Cl)C24Cl (stereo not given),outcome,[3],inactive
same,outcome,[8],inactive
same,outcome,[5],inactive
CCOC(=O)/C=C(C)/C=C/C[C@@H](C)CCCC(C)C,AC50,[3],32100 nM (active)
COc1cc(-c2ccc(N)c(OC)c2)ccc1N,AC50,[6],16700 nM (active)
same,AC50,[1],5.28 µM (active) and 9.98 µM (active)
O=C(O)C(F)(F)C(F)(F)C(F)(F)C(F)(F)C(F)(F)C(F)(F)C(F)(F)C(F)(F)C(F)(F)C(F)(F)F,AC50,[1],11000 nM (active)
same,outcome,[3],inactive
same,AC50,[2],33400 nM (active)
